From PubChem
ELG1 genotox – inducers of genotoxicity in HEK293T ELG1-luciferase cells | HEK293T ELG1-luciferase reporter, luminescence, 16 h | Potency, µM (top dose mostly 46 µM), for the others: at the top dose activity change, positive = activation, usual class: activators | 1.3% of 330,000 active | AID 504466; also: % of control where 0% means no effect; nearly all actives have a fitted effect of over 60% in size
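Luminescence read-out: rising ELG1-luciferase signal, reflecting elevated ELG1 protein under genetic stress, flags genotoxic compounds. Cells were treated for 16 hr at 37 °C before ONE-Glo detection.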
ELG1 repair inh – blocks ELG1-dependent DNA repair in HEK293T cells | 2.3% of 330,000 active | Potency, µM (highest dose often 46.1 µM), for the others: at the top dose activity change, negative = inhibition, actives largely listed as inhibitors | AID 504467 | HEK293T ELG1-luciferase reporter, luminescence, 16 h; DNA damage induced by 5-fluorouridine; also: % is scaled to controls: 0 for no effect and ±100 for the full control effect; nearly all actives have a fitted effect of over 55% in size
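Luminescence from the luciferase reporter, measured 30 min after ONE-Glo reagent at room temperature, was the read-out. Beforehand, 2,000 cells per well were exposed for 16 hr at 37 °C to 5-fluorouridine together with compound or vehicle.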
Rab9 promoter act – activators of Rab9 promoter. Huh7 Rab9 promoter-luciferase reporter, luminescence, 24 h. Potency, µM (doses to about 9.22 µM), inactives show at the top dose activation, negative = inhibition, usual class: activators. 2.8% of 320,000 active; also: % of control where 0% means no effect; nearly all actives have a fitted effect of over 60% in size
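Quantitative HTS format; Huh7 Rab9-luciferase reporter cells (1500/well) receive compound 2 h post-plating, incubate 24 h at 37 °C, then get luciferase reagent for 10 min before luminescence reading.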
NPC1 prom act – activates the NPC1 promoter | Huh7 NPC1 promoter luciferase reporter, 24 h | Potency, µM (series often up to 9.22 µM), for inactives: at the top dose activation, usual class: activators | 2.4% of 320,000 active | AID 485313; also: % of control where 0% means no effect; nearly all actives have a fitted effect of over 60% in size
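Cells: Huh7 expressing luciferase under the NPC1 promoter, 1500/well. Seeded 2 h, compound added, incubated 24 h at 37 °C. Luciferase reagent, 10 min ambient, then luminescence.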
SMN2 splice up – increases expression of the SMN2 splice variant. Potency, µM (top dose mostly 46.1 µM), inactives show top-dose activity change, positive = activation, hits mostly activators. 2.8% of 210,000 active. HEK293 SMN2-luciferase splicing reporter, luminescence, 30-36 h; also: % of control where 0% means no effect; nearly all actives have a fitted effect of over 55% in size
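qHTS luciferase splicing reporter: luminescence rises when SMN2 exon 7 is included in transfected HEK293 cells. Compound exposure lasted 30-36 h at 37C, with 4.5 mM final sodium butyrate as control, followed by a ONE-Glo read.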
FLuc counter – firefly luciferase modulation, counter-screen for miR-21 project | purified FLuc, Km substrates, luminescence inhibition | Potency, µM (doses to about 57.5 µM), for inactives: at the highest dose activity change, negative = inhibition, actives largely listed as inhibitors | 6.9% of 360,000 active | AID 588342;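 also: plate controls were vehicle for no effect and reference inhibitor for full effect; nearly all actives have a fitted effect of over 55% in size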
Target sequence (P08659 whole entry, looked up): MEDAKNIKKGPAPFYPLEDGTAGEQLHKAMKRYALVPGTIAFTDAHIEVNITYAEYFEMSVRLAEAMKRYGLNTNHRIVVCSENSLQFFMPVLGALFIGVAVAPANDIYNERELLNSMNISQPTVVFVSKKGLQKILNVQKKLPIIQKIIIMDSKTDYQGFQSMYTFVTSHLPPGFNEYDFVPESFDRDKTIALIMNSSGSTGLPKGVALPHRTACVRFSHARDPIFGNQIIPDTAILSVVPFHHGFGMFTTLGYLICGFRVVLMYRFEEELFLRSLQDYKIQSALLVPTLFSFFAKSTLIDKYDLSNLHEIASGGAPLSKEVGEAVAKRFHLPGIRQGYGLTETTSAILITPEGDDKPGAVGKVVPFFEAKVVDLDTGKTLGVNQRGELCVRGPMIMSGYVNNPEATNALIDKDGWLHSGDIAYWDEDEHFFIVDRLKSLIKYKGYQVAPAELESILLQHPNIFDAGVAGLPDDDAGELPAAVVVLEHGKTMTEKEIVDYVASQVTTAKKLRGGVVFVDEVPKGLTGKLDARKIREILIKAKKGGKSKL
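Purified P. pyralis luciferase, 10 nM final, with Km-level 10 uM D-luciferin and 10 uM ATP in 50 mM Tris acetate pH 7.5, 10 mM Mg acetate, 0.01% Tween-20, 0.05% BSA; 6-point qHTS titration about 60 µM downward; luminescence read.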
Active calls of the source: *; ? = inconclusive; . = no result given; [ ] = remark or other dose. Shown are actives, neighbours in structure and some others; about 9.4% of the full set was active somewhere. Calls follow the shape of the dose curve; as a rule, active = well fitted curve in the direction sought with a large enough effect; inconclusive = small, poorly fitted or top-dose-only effect, or another doubt; inactive = no such curve, though single readings can be large; an effect the other way counts as inactive or inconclusive. Potency is read from the fitted curve at half-maximal effect.

SMILES	ELG1 genotox	ELG1 repair inh	Rab9 promoter act	NPC1 prom act	SMN2 splice up	FLuc counter
COc1ccccc1N=Nc1nc(-c2ccccc2)c(-c2ccccc2)[nH]1	-7%	23µM*	0%	-3%	0%	12µM*
Cc1ccc(C(=O)O/N=C2\CCS(=O)(=O)c3sccc32)cc1	-2%	2%	4%	1%	7%	0.48µM*
CC1CCc2c(sc3nnn(CC(=O)Nc4ccccc4Cl)c(=O)c23)C1 (centres undefined)	.	.	.	.	-3%	-1%
O=C1OCC(CO)(CO)N=C1NNc1cc(Cl)ccc1Cl	-4%	29%	3%	14%	-9%	0%
Cc1cccc(N2CCN(C(=O)CCS(=O)(=O)c3ccc4c(c3)CC(=O)N4C)CC2C)c1 (centres undefined)	.	.	.	.	.	4%
CCOc1ccc(CNC(=O)CCCn2nc(C)c3sc4ccccc4c3c2=O)cc1	.	.	.	.	.	-25%
O=C(Nc1ccc(-c2nnn(CC(=O)N3CCN(C(=O)c4ccco4)CC3)n2)cc1)c1ccccc1F	-6%	?	24%	16%	-5%	11µM*
CC(C)NC(=O)C1CCC(Cn2c(=O)c3sccc3n(CC(=O)N3CCCC3)c2=O)CC1 (centres undefined)	.	.	.	.	.	3%
Cc1ccc(S(=O)(=O)/N=C(/Sc2ccccc2C(=O)O)c2ccccc2)cc1	2%	0%	2%	-1%	.	-4%
Cc1noc(C)c1CSc1nc2ccccc2nc1NS(=O)(=O)c1ccc(Cl)cc1	-34%	13µM*	-7%	-1%	-23%	?
Cc1nn2c(N)c(-c3ccccc3)cnc2c1-c1ccccc1	?	?	1.6µM*	2.2µM*	.	0.95µM*
CCn1cc2nc(SCc3ccc(F)cc3)n(CCc3ccccc3)c(=O)c2n1	.	.	.	.	.	-1%
Cc1ccc(NC2=C/C(=N/S(=O)(=O)c3cccs3)c3ccccc3C2=O)cc1C	1%	?	?	?	?	-12%
O=C(Cc1ccc(-n2c(=O)c3ccccc3n(Cc3ccccc3Cl)c2=O)cc1)NCC1CCCO1 (centres undefined)	-5%	9.2µM*	2%	1%	-2%	-7%
CC(C)(C)CC(=O)NCC(c1ccc2c(c1)OCO2)N1CCOCC1 (centres undefined)	.	.	.	.	.	-1%
COc1ccc(CNC(=O)Cn2c(=O)nc(-c3ccccc3F)c3cc(Cl)ccc32)cc1	.	.	.	.	.	6%
CC(=O)c1sc(-c2ccccc2)nc1C	12%	?	5%	1%	-2%	-19%
O=C(Nc1ccccc1Br)c1ccc(OC(=S)N2CCOCC2)cc1	-4%	-30%	-2%	-7%	.	-6%
COc1ccccc1NC(=O)Cn1c(=O)n(Cc2ccco2)c(=O)c2oc3ccccc3c21	.	.	.	.	.	-9%
CCCSCCCNC(=O)CN1C(=O)CCn2nc(-c3cn(C)c4ccccc34)cc21	.	.	.	.	.	4%
CS/C(Nc1cc(Cl)ccc1Cl)=C(/C#N)C(=O)c1ccco1	21µM*	?	?	?	.	2.1µM*
CCCn1c(COc2ccccc2OC)nc2ccccc21	-2%	-9%	3%	-1%	.	?
CCCCS/C(N)=N/N=C/c1ccccc1O	?	?	3.2µM*	?	3%	13µM*
Cc1ccc(CN=c2c([N+](=O)[O-])nn(-c3ccc4c(c3)OCCO4)n2O)cc1	?	?	?	?	.	12µM*
Cc1ccc(CNC(=O)C2CCN(S(=O)(=O)c3cc(-c4noc(C)n4)ccc3C)CC2)cc1	.	.	.	.	.	-1%
SMILES	ELG1 genotox	ELG1 repair inh	Rab9 promoter act	NPC1 prom act	SMN2 splice up	FLuc counter
COC(=O)/C=C/c1ccc(OC(=O)OC)c(OC(=O)OC)c1	10%	9%	-12%	-10%	14µM*	-20%
Cn1c(SCC(=O)NC2CC2)nnc1-c1cccs1	26%	?	4µM*	4µM*	.	?
CN(C)c1ccc(/C=C(/NC(=O)c2ccccc2)C(=O)N2CCCC2)cc1	-2%	-3%	-1%	0%	.	17µM*
COc1ccc(OCC(=O)Nc2nnc3n2CCS3)cc1	.	.	.	.	.	-1%
Cc1cc(NC(=O)c2cccnc2Cl)ccc1NC(=O)c1cc2ccccc2o1	-21%	?	-5%	-4%	.	-6%
Cc1cccc(C)c1NC(=O)Cn1nc(C)c2sc3ccccc3c2c1=O	.	.	.	.	.	-6%
Cc1cc2ccccc2n1-c1ccc(C(=O)N2CCC(C(=O)NCc3ccccc3Cl)CC2)s1	.	.	.	.	.	-19%
Cc1nn2c(-c3ccc(Cl)cc3)ccnc2c1-c1ccccc1	8%	?	22%	?	-5%	8.5µM*
N#Cc1nc(-c2cccs2)oc1NCCc1ccccc1	?	?	7%	18%	-7%	19µM*
O=C(Nc1ccccc1)c1cccc(-c2nnc(-c3ccccc3)o2)c1	?	0%	4µM*	2µM*	1µM*	-12%
O=C1NN(c2ccc(Cl)c(Cl)c2)C(=O)/C1=C/c1ccc(-c2ccccc2C(=O)O)o1	1%	-2%	-4%	-3%	.	?
CCOC(=O)c1c(C)[nH]c(CCC(=O)Nc2cc(C)cc(C)c2)c1C	.	.	.	.	.	-9%
CN(c1ccccc1)c1ccc(/C=C/[N+](=O)[O-])cc1	-6%	?	17%	9%	-84%	11µM*
CN(C)c1ccc(CNC(=O)c2cccn2-c2nnc(N3CCCCC3)s2)cc1	.	.	.	.	.	-13%
Cn1c(SCc2ccccc2F)nnc1-c1cnccn1	?	?	3.2µM*	?	.	?
COc1ccc(-c2noc(-c3cccnc3)n2)cc1OC	?	?	3.5µM*	?	?	15µM*
CCOC(=O)CSc1nnc(-c2ccc(OC)cc2OC)o1	3%	11%	2%	0%	7%	9.5µM*
Fc1ccc(CNc2ccc(N3CCN(Cc4ccccc4)CC3)cc2)cc1	25%	7.3µM*	-3%	-5%	.	6%
Clc1ccccc1Cn1c(/C=C/c2ccco2)nc2ccccc21	-1%	-7%	2%	-2%	0%	11µM*
O=C(Nc1ccc(F)cc1F)c1ccc(-c2ccccc2)s1	.	.	.	.	22%	-20%
COc1ccc(OC)c(NC(=O)N2CCC3(CC2)Oc2ccccc2C(=O)N3Cc2ccccc2F)c1	.	.	.	.	-17%	-4%
COc1ccc(-c2nc(CN3CCC(C(=O)NCCCOC(C)C)CC3)c(C)o2)cc1OC	.	.	.	.	8%	1%
Cc1ccc(SCC(=O)Nc2cccc(-c3nnc(-c4ccco4)o3)c2)cc1	-4%	?	3.2µM*	3.2µM*	22µM*	-11%
